The values that follow come from PubChem BioAssay (EPA / NIEHS).

Each structure is given as a SMILES string. “And” between values parts separate entries of the source, which are not always exact repeats. Equal entries are not always repeated. Records with an inconclusive call do not appear. Some compounds were tested as several samples or in several runs, with calls that do not always agree. The source made the active and inactive calls. Rule for the calls: active = hit-call score of the fitted dose curve at least 0.9, where 1 is the maximum; inconclusive = response in the unintended direction; inactive = score below 0.9.

Test [1] concerns the target Luciferin 4-monooxygenase (Photinus pyralis) (UniProt P08659). Briefly: CCTE_Simmons_QuantiLum_inhib_2: CCTE's Firefly Luciferase Inhibition Assay, Simmons Lab (AID 2283767).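 For AC50: potency for inhibitors that lower luciferase luminescence relative to DMSO.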 The procedure, abridged:
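Cell-free recombinant firefly luciferase (5 ng/well) in 200mM potassium phosphate with 1 mg/ml BSA, 30 min at 37C with 8 concentrations from 5 nM to 87.5 uM [final], 0.5% DMSO. Luminescence read after D-luciferin (150uM)/dATP (147uM) reagent injection, pH 7.8; triplicates.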

The nature of test [2]: ACEA_AR_agonist_AUC_viability: ACEA Biosciences xCELLigence Real-Time Cell Analysis on Androgen Receptor Agonism for Viability (AID 2283775).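 For AC50: viability read 80 hours after compound addition.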 A digest of the protocol:
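Real-time impedance tracking of 22Rv1 growth, readings every 5 min for 5 h then hourly; area-under-curve viability endpoint at 80 hours, relative to DMSO. Compounds at eight concentrations, 1:4 steps, top 100 uM, n = 2.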

Test [3] can be described thus: ACEA_AR_antagonist_AUC_viability: ACEA Biosciences xCELLigence Real-Time Cell Analysis on Androgen Receptor Antagonism for Viability (AID 2283776).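 Note: 22Rv1 human prostate cancer cells growing on impedance electrode plates; hits lower the growth signal relative to DMSO meaning cytotoxicity.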 The procedure, abridged:
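Viability endpoint from label-free cell-index monitoring: 22Rv1 cultures treated with an eight-point 1:4 dilution series starting at 100 uM final, AUC at 80 h fitted against DMSO.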

The nature of test [4]: ArunA_Migration_hNP: ArunA Biomedical's Oris Neuroprogenitor (hNP) Cell Migration Assay (AID 2283754). A digest of the protocol: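 Human H9-derived hNP1 neuroprogenitors on Matrigel with LIF/bFGF, plated around seeding stoppers for 16 h at 37C; stoppers removed at start of 72 h chemical exposure. Calcein-AM staining, fluorescence 494/517 nm in detection zone; loss-of-signal vs DMSO; cytochalasin D control.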

Test [5] in a line: ArunA_NOG_NucleusCount: ArunA Biomedical's Neurite Outgrowth (NOG) Assay for Nucleus Count (AID 2283756). A digest of the protocol:
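Human H9-derived differentiated neurons were exposed for 48 h right after seeding. Hoechst-stained nuclei gated by size and intensity were counted by automated high-content imaging as viable neurons. Loss of signal vs DMSO.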

Test [6] is described as follows: ArunA_NOG_NeuritesPerNeuron: ArunA Biomedical's Neurite Outgrowth (NOG) Assay for Neurites Per Neuron (AID 2283758). The procedure, abridged: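 Differentiated human H9-derived neurons exposed to chemicals for 48 h from seeding, then stained with Hoechst and βIII-tubulin/DyLight 488. Automated imaging counted neurites (processes >10 um) per valid neuron; loss of signal versus DMSO scored.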

The nature of test [7]: ArunA_NOG_BranchPointsPerNeurite: ArunA Biomedical's Neurite Outgrowth (NOG) Assay for Branch Points Per Neurite (AID 2283759). A digest of the protocol: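 Automated image analysis traced neurites (processes >10 um) from valid cell bodies after Hoechst and βIII-tubulin staining. hNN cells from H9 embryonic stem cells, 48 h exposure. Fitted bidirectionally against DMSO.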
Test [8] deals with zebrafish Androgen Receptor (AR), gene 100005148. The experiment in a line: ATG_zfAR_XSP1: Attagene TRANS-FACTORIAL Multi-Species (XSP1) HepG2 Assay for zebrafish Androgen Receptor (AR) (AID 2283771). The procedure, abridged:
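HepG2 cells were transiently transfected with a zebrafish AR-GAL4 reporter system and partially stimulated with 3 nM 6-alpha-fluorotestosterone. Reporter mRNA was measured after 24 h dosing by RT-PCR with capillary electrophoresis, and gain-of-signal was fitted relative to DMSO.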

Test [9] addresses zebrafish Estrogen Receptor (ESR1), esr1 (gene 259252) (UniProt P57717). The experiment in a line: ATG_zfER1_XSP1: Attagene TRANS-FACTORIAL Multi-Species (XSP1) HepG2 Assay for zebrafish Estrogen Receptor (ESR1) (AID 2283772). The procedure, abridged: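 Exogenous chimeric receptor-GAL4 activity is measured in transiently transfected human HepG2 liver cells after 24 h compound exposure. Reporter transcripts are detected by RT-PCR and fluorescent capillary electrophoresis, analysed for signal gain relative to DMSO.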

For test [10], the system named is zebrafish Estrogen Receptor (ESR2B), gene 317733. Briefly: ATG_zfER2b_XSP1: Attagene TRANS-FACTORIAL Multi-Species (XSP1) HepG2 Assay for zebrafish Estrogen Receptor (ESR2B) (AID 2283773). A digest of the protocol: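 HepG2 cells transiently transfected with multiple GAL4-UAS reporter units expressing chimeric zebrafish ER2b-Gal4; 24 h chemical exposure with 3 nM 6-alpha-fluorotestosterone present. Reporter mRNA measured by RT-PCR and capillary electrophoresis; gain of signal fitted versus DMSO.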

Test [11] relates to frog Estrogen Receptor (ESR2), gene 100174814. Briefly: ATG_frER2_XSP1: Attagene TRANS-FACTORIAL Multi-Species (XSP1) HepG2 Assay for frog Estrogen Receptor (ESR2) (AID 2283774). The procedure, abridged: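 HepG2 cells transiently transfected with GAL4-UAS multiplexed reporter units expressing chimeric NR-Gal4 proteins; reporter mRNA measured 24 h after dosing by RT-PCR, FAM labeling, HpaI digestion and capillary electrophoresis. Gain-of-signal relative to DMSO; 3 nM 6-alpha-fluorotestosterone present.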

Test [12] concerns frog Estrogen Receptor (ESR1), gene 398734. Briefly: ATG_frER1_XSP1: Attagene TRANS-FACTORIAL Multi-Species (XSP1) HepG2 Assay for frog Estrogen Receptor (ESR1) (AID 2283777). The procedure, abridged:
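Read-out: fluorescent reporter mRNA via RT-PCR, HpaI digestion and capillary electrophoresis, after 24 h chemical exposure of transiently transfected human HepG2 cells expressing exogenous NR-Gal4 chimeras. DMSO served as baseline for positive-direction fitting.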

Test [13] deals with zebrafish Estrogen Receptor (ESR2A), gene 317734. Briefly: ATG_zfER2a_XSP1: Attagene TRANS-FACTORIAL Multi-Species (XSP1) HepG2 Assay for zebrafish Estrogen Receptor (ESR2A) (AID 2283778). The procedure, abridged: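 HepG2 cells transiently transfected with multiplexed GAL4-UAS reporter units and chimeric NR-GAL4 receptors; 24 h compound exposure with 3 nM 6-alpha-fluorotestosterone present. Reporter mRNA quantified by RT-PCR and capillary electrophoresis, gain-of-signal fitted relative to DMSO.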

Test [14] deals with chicken Estrogen Receptor (ESR1), ESR1 (gene 396099) (UniProt P06212). The experiment in a line: ATG_chERa_XSP1: Attagene TRANS-FACTORIAL Multi-Species (XSP1) HepG2 Assay for chicken Estrogen Receptor (ESR1) (AID 2283779). A digest of the protocol: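 HepG2 cells transiently transfected with multiplexed GAL4-UAS reporter units expressing chimeric NR-Gal4 proteins; 3 nM 6-alpha-fluorotestosterone present. Reporter mRNA measured 24 h after dosing by RT-PCR, FAM labelling, HpaI digest and capillary electrophoresis; gain of signal versus DMSO.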

The subject of test [15] is turtle Estrogen Receptor (ESR1), gene 101933533. The experiment in a line: ATG_trERa_XSP1: Attagene TRANS-FACTORIAL Multi-Species (XSP1) HepG2 Assay for turtle Estrogen Receptor (ESR1) (AID 2283781). A digest of the protocol:
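HepG2 cells transiently transfected with GAL4-UAS reporter units and chimeric NR-Gal4 constructs, dosed for 24 h with 3 nM 6-alpha-fluorotestosterone present. Reporter mRNA was quantified by RT-PCR, fluorescent labelling and capillary electrophoresis, with gain of signal fitted relative to DMSO.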

Test [16] concerns chicken Androgen Receptor (AR), gene 422165. Briefly: ATG_chAR_XSP1: Attagene TRANS-FACTORIAL Multi-Species (XSP1) HepG2 Assay for chicken Androgen Receptor (AR) (AID 2283768). The procedure, abridged:
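HepG2 cells transiently transfected with multiplexed GAL4-UAS reporter units expressing chimeric chicken AR-Gal4; 3 nM 6-alpha-fluorotestosterone for partial AR stimulation; 24 h after dosing, reporter mRNA by RT-PCR and capillary electrophoresis, gain-of-signal versus DMSO.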

In test [17] the test system is frog Androgen Receptor (AR), gene 399456. Briefly: ATG_frAR_XSP1: Attagene TRANS-FACTORIAL Multi-Species (XSP1) HepG2 Assay for frog Androgen Receptor (AR) (AID 2283770). The procedure: ATG_XSP1_multi-species_TRANS is a cell-based, multiplexed assay created by modifying the existing Attagene TRANS-FACTORIAL system to include a panel of nuclear receptors from some or all the following species: human (Homo sapiens), mouse (Mus musculus), frog (Xenopus laevis), zebrafish (Danio rerio), chicken (Gallus gallus), and turtle (Chrysemys picta). The ECOTOX-FACTORIAL format uses HepG2, a human liver cell line, with measurements taken at 24 hours after chemical dosing in a 24-well plate. Xsp1 included 3 nM 6-alpha-fluorotestosterone to partially stimulate the androgen receptor.ATG_frAR_XSP1 is one of 29 assay components measured or calculated from the ATG_XSP1_multi-species_TRANS assay. It is designed to make measurements of mRNA induction, a form of inducible reporter, as detected with fluorescence intensity signals by Reverse transcription polymerase chain reaction (RT-PCR) and Capillary electrophoresis technology.The assay endpoint ATG_frAR_XSP1 was analyzed in the positive analysis fitting direction relative to DMSO as the negative control and baseline of activity. […] Furthermore, this assay endpoint can be referred to as a primary readout, because this assay has produced multiple assay endpoints where this one serves a reporter gene function. […]

Sequence of chicken Estrogen Receptor (ESR1), ESR1 (gene 396099) (P06212 whole entry, looked up, the tested form may be a part): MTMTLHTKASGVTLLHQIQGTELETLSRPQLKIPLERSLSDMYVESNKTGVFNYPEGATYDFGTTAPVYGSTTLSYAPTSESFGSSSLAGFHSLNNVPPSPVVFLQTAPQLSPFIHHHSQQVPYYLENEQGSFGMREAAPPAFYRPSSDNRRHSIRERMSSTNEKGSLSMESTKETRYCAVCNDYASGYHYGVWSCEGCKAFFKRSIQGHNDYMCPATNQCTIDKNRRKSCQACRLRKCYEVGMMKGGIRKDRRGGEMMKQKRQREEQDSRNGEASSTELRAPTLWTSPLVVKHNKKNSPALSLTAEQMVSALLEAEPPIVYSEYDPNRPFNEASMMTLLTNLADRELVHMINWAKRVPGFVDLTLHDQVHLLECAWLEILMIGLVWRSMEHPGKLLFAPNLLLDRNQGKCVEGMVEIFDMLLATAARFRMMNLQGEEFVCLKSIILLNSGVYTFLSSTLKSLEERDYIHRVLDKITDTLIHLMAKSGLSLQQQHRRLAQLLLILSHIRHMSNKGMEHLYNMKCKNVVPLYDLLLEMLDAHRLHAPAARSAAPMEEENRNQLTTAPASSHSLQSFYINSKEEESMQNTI
Sequence of Luciferin 4-monooxygenase (Photinus pyralis) (P08659 whole entry, looked up): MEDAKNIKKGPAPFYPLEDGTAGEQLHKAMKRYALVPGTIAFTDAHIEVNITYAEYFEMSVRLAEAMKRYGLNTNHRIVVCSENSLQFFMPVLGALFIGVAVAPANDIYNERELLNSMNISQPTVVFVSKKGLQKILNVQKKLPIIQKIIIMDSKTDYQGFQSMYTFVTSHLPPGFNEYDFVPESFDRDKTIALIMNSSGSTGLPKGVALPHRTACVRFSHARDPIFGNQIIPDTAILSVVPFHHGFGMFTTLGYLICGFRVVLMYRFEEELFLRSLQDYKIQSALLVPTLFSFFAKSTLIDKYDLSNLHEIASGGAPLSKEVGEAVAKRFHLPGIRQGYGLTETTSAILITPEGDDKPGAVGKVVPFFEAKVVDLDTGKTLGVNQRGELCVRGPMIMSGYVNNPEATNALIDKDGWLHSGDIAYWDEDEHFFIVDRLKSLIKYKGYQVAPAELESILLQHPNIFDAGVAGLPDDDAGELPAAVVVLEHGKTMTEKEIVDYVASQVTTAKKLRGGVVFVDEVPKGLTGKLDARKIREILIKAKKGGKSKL
Sequence of zebrafish Estrogen Receptor (ESR1), esr1 (gene 259252) (P57717 whole entry, looked up, the tested form may be a part): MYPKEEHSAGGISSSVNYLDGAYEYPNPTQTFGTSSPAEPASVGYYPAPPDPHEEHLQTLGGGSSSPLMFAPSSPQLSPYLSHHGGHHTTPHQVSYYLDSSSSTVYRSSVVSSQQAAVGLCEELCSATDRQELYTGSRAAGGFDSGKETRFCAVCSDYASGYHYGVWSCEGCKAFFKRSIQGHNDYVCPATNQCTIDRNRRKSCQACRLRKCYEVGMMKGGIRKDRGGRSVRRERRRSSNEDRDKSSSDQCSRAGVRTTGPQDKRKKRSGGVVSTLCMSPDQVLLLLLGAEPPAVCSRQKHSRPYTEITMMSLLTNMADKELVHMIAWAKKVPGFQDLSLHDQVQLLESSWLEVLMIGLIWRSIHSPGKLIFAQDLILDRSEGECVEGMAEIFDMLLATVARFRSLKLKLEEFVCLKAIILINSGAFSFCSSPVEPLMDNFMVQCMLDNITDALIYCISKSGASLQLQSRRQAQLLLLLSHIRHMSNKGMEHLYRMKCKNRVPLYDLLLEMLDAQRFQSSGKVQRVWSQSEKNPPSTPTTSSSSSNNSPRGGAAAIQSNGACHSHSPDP

One may read the AC50 as the midpoint of the concentration-response curve, whichever way the signal moves. Consider `COP(=S)(OC)Oc1ccc(Sc2ccc(OP(=S)(OC)OC)cc2)cc1`, for which the half-maximal activity concentration (AC50) in test [1] is 53.8 µM (active). In addition, the compound was classed as inactive in [2] and in test [3].

With `CCC(C)(C)c1ccc(O)c(C(C)(C)CC)c1`, the outcome in [1] and in test [2] was inactive. In addition, the AC50 in test [3] was 47.9 µM (active).

Turning to `CC(C)(c1ccc(OCC2CO2)cc1)c1ccc(OCC2CO2)cc1` (stereo unspecified), the compound was called inactive in [1], in test [2] and in [3].

In the case of `CC(C)(c1ccccc1)c1ccc(O)c(C(C)(C)c2ccccc2)c1`, in test [1], the outcome was inactive. The values for the AC50 in [2] and in test [3] were 10.1 µM (active) and 12.8 µM (active), respectively.

Take `NNC(=S)NN`: the compound was classed as inactive in test [1], in [2] and in [3].

Regarding `ClC1(Cl)C2(Cl)C3(Cl)C4(Cl)C(Cl)(Cl)C5(Cl)C3(Cl)C1(Cl)C5(Cl)C24Cl` (stereo unspecified), the outcome in test [4], in test [5], in test [6], in [7], in test [2] and in [3] was inactive.

As for `CCC1(c2ccc(N)cc2)CCC(=O)NC1=O` (stereo unspecified), the compound was called inactive in [1], in [2] and in test [3].

Turning to `C[C@H]1CCCC(=O)CCC/C=C/c2cc(O)cc(O)c2C(=O)O1`, the result in test [1] and in test [2] was inactive. Further, the AC50 in test [2] is 30.3 µM (active); in test [3] it was 31.3 µM (active) and 9.08 µM (active).

In the case of `CCOC(=O)Nc1cccc(OC(=O)Nc2ccccc2)c1`, the AC50 in test [1] is 29.1 µM (active). The outcome in test [2] and in test [3] was inactive.

On to `OCc1ccco1`, for which the outcome in [1], in test [2] and in test [3] was inactive.

Regarding `CC12CC1(C)C(=O)N(c1cc(Cl)cc(Cl)c1)C2=O` (stereo unspecified), the result in test [1], in [8], in test [9], in test [2], in test [12] and in [13] was inactive. Further, the concentration at half-maximal activity (AC50) in test [10] is 60.6 µM (active); in test [11] it was 24.7 µM (active); in test [3], 81 µM (active); in [14], 100 µM (active); in test [15] it was 30.9 µM (active).

With `CCCCCCCCc1ccc(O)cc1`, the compound was classed as inactive in test [1]. The values for the half-maximal activity concentration (AC50) in [2] and in test [3] were 29.8 µM (active) and 28.9 µM (active), respectively.

For the compound `CCOP(=S)(OCC)Oc1nc(Cl)c(Cl)cc1Cl`, the result in test [1] was inactive. Besides, the results for the AC50 in test [2] and in test [3] were 83.9 µM (active) and 63.3 µM (active), respectively.

`O=C(O)C(F)(F)C(F)(F)C(F)(F)C(F)(F)C(F)(F)C(F)(F)F`: the result in [1], in test [2] and in [3] was inactive.

As to `Cc1ccc2ccccc2c1C`, the compound was called inactive in [1].

With `Clc1ccc(COC(Cn2ccnc2)c2ccc(Cl)cc2Cl)cc1` (stereo unspecified), the result in test [1] was inactive.

`CCCCCCCCSC(=O)Oc1cc(Cl)nnc1-c1ccccc1`: the AC50 in [1] was 81.7 µM (active).

`C[C@]12CCC(=O)C[C@@H]1CC[C@@H]1[C@@H]2CC[C@]2(C)[C@@H](O)CC[C@@H]12`: the concentration at half-maximal activity (AC50) in test [16] was 0.282 µM (active); in test [17], 0.177 µM (active); in test [8] it was 0.0358 µM (active); in test [10] it was 1 µM (active); in test [11], 1.31 µM (active); in test [13], 0.851 µM (active). Besides, the call in test [12], in test [14] and in [15] was inactive.

Turning to `O=C1C2(Cl)C3(Cl)C4(Cl)C(Cl)(Cl)C5(Cl)C3(Cl)C1(Cl)C5(Cl)C24Cl` (stereo unspecified), the concentration at half-maximal activity (AC50) is 1.93 µM (active) in test [10]; 2.24 µM (active) in test [11]; 0.271 µM (active) in test [12]; 0.0284 µM (active) in [14]; 0.383 µM (active) in [15].
